Data on 40 molecules can be found in PubChem BioAssay (Tox21).

Results filed as inconclusive are left out. Unmarked numbers belong to inactive results. Calls of active or inactive are those of the source. Calls follow the shape of the dose curve; as a rule, active = well fitted inhibition curve with a large enough effect in the signal ratio in the repeat runs (not every such curve was filed as active); inconclusive = weak or mixed curves, or effect the other way; inactive = no such curve, though single readings can be large or run the other way; the % refers to the signal ratio.
% is scaled to controls: 0 for no effect and ±100 for the full control effect.

The target in this test is Bile acid receptor (Homo sapiens) (UniProt Q96RI1). The test can be described thus: qHTS assay to identify small molecule antagonists of the farnesoid-X-receptor (FXR) signaling pathway (AID 743217). To be noted: HEK293T FXR-UAS-bla, beta-lactamase ratio, CDCA-stimulated, 16 h; series mostly up to 62.6 µM; activity change, negative = inhibition: at the top concentration. The source says: U.S. Tox21 Program National Center for Advancing Translational Sciences [NCATS] NIH Chemical Genomics Center [NCGC] U.S. Environmental Protection Agency [EPA] National Institutes of Environmental Health Sciences [NIEHS] National Toxicology Program [NTP] U.S. Food and Drug Administration [FDA] Tox21 Assay Overview: The farnesoid-X-receptor (FXR), a nuclear hormone receptor, is highly expressed in liver, intestine, kidney and adrenal cortex. Natural ligands of FXR are the bile acids (Cholic acid, Chenodeoxy cholic acid etc). FXR is an important regulator of diverse metabolic pathways, including the bile acid homeostasis, lipid and glucose metabolisms. FXR regulates the expression of target genes by binding either as a monomer or as a heterodimer with the retinoid X receptor (RXR). Numerous studies have reported that FXR exerts protective function during cholestasis, diabetes, liver regeneration, and cancer. To identify compounds that inhibit FXR signaling, GeneBLAzer FXR-UAS-bla HEK 293T cell line (Invitrogen, Carlsbad, CA) containing a beta-lactamase reporter gene under the control of a UAS response element was used to screen the Tox21 10K compound library.
Sequence of Bile acid receptor (Homo sapiens) (Q96RI1 whole entry, looked up): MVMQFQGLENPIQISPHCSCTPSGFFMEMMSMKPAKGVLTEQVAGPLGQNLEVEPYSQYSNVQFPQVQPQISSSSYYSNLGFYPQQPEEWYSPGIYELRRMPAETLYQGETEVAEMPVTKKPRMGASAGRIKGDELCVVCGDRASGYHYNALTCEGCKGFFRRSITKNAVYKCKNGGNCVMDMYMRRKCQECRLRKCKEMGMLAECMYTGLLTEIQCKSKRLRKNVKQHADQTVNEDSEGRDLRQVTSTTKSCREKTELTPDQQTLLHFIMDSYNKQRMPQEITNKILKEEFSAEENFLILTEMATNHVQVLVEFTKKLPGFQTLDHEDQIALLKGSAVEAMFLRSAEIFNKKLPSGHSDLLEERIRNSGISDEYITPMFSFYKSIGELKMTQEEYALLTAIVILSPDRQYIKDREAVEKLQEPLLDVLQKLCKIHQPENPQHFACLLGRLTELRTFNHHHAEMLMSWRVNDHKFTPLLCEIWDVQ
Tox21 Assay Protocol Summary: FXR-bla cells were dispensed at 5000 cells/5uL/well in 1536-well black wall/clear bottom plates using a Multidrop Combi (Thermo Fisher Scientific, Waltham, MA) dispenser. After the assay plates were incubated at 37C and 5% CO2 for 5 h, 23 nL of compounds dissolved in DMSO, positive controls or DMSO only was transferred to the assay plate by a Pintool station (Kalypsys, San Diego, CA), followed by addition of 1 uL Chenodeoxycholic acid (50 uM, final concentration in the wells). The assay plates were incubated at 37C for 16 h. After 1 uL of LiveBLAzerTM B/G FRET substrate was added using a Bioraptr Flying Reagent Dispenser (FRD) workstation (Beckman Coulter, Indianapolis, IN), the plates were incubated at room temperature for 2 h, and fluorescence intensity was measured by an Envision plate reader (PerkinElmer, Shelton, CT).
As for `O=c1ccc(=O)[nH][nH]1`, the result was inactive.

Regarding `CCNc1nc(NC(C)(C)C)nc(SC)n1`, the result was inactive.

With `O=S(=O)(c1ccc(Cl)cc1)c1cc(Cl)c(Cl)cc1Cl`, the outcome was inactive.

For `CC1OC(C)OC(C)O1` (stereo not given), the outcome was inactive.

`Cc1[nH]c(=O)n(C(C)(C)C)c(=O)c1Cl`: the result was inactive.

Regarding `C1CC2OC2CC1C1CO1` (stereo not given), the outcome was inactive.

On to `Cc1cc(Cl)ccc1O`, for which the “activity change, negative = inhibition” value is 4.45%.

In the case of `CN=C=S`, the result was inactive.

As for `CC(C)C1(C)N=C(c2nc3ccccc3cc2C(=O)O)NC1=O` (stereo not given), the outcome was inactive.

As to `CCCCCCCCCCCC#N`, the result was inactive.

For the molecule `Nc1ccc(Br)cc1`, the “activity change, negative = inhibition” value is 2.43%.

On to `Cc1ccc(N)cc1N`, for which the outcome was inactive.

For `O=c1[nH]c2ccccc2c(=O)o1`, the outcome was inactive.

For the molecule `COc1ccc2c3c1O[C@H]1[C@@H](O)C=C[C@H]4[C@@H](C2)N(C)CC[C@@]341`, the “activity change, negative = inhibition” value was -0.601% [at 81.1 µM].

Consider `ClCc1cccnc1`, for which the outcome was inactive.

For the molecule `COP(N)(=O)SC` (stereo not given), the outcome was inactive.

On to `CCC[CH2][Sn]([Cl])([Cl])[Cl]`, for which the “activity change, negative = inhibition” value was 0.025% [at 81.1 µM].

Consider `c1ccc(-c2ccccc2)cc1`, for which the result was inactive.

For the molecule `CCCN(CCC)c1c([N+](=O)[O-])cc(C(F)(F)F)cc1[N+](=O)[O-]`, the “activity change, negative = inhibition” value was 9.64%.

As for `CCCCCCCCCl`, the outcome was inactive.

In the case of `CN1C(=O)CN=C(c2ccccc2)c2cc(Cl)ccc21`, the outcome was inactive.

Regarding `CC(Oc1ccc(Cl)cc1Cl)C(=O)O` (stereo not given), the outcome was inactive.

Regarding `CN(N=O)c1ccccc1`, the outcome was inactive.

Regarding `CCC[N+](=O)[O-]`, the result was inactive.

For `CC(C)OC(=O)Nc1cccc(Cl)c1`, the outcome was inactive.

Turning to `Nc1ccc(Cc2ccc(N)cc2)cc1`, the outcome was inactive.

As to `COC(=O)NC(=S)Nc1ccccc1NC(=S)NC(=O)OC`, the outcome was inactive.

Consider `Cc1ccc([N+](=O)[O-])cc1C`, for which the outcome was inactive.

As for `O=NN1CCCC1`, the outcome was inactive.

On to `CCCC1COC(Cn2cncn2)(c2ccc(Cl)cc2Cl)O1` (stereo not given), for which the “activity change, negative = inhibition” value was 7.84% [at 81.1 µM].

Take `COC(=O)c1ccccc1C(=O)OC`: the result was inactive.

Turning to `CCOP(OCC)OCC`, the outcome was inactive.

`CCN(CC)c1ccccc1`: the outcome was inactive.

Consider `Nc1ccccc1C(=O)O`, for which the result was inactive.

As for `c1ccc2c(c1)Oc1ccccc1O2`, the result was inactive.

With `CC(C)(C)OOC(C)(C)C`, the “activity change, negative = inhibition” value is 0.667%.

As for `[O-][Cl+2]([O-])O`, the outcome was inactive.

Turning to `O=S(=O)(c1ccc(O)cc1)c1ccc(O)cc1`, the outcome was inactive.

With `O=C1CCCN1`, the result was inactive.

Turning to `CCOP(=S)(OCC)Oc1cnc2ccccc2n1`, the “activity change, negative = inhibition” value was 0.844%.
